Pf apPOL block – Pf-apPOL DNA polymerase inhibition | inhibition, % at 10 µM | Recombinant Pf-apPOL, molecular beacon fluorescence, 1.5 h | 210,000 tested, 0.25% active
mHTT-CaM PPI inh – disrupts binding of mutant huntingtin to calmodulin; 190,000 tested, 3.6% active; AlphaScreen His-mHTT/GST-CaM binding, luminescence; inhibition, % at 15 µM;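 also: 0% = both proteins with DMSO and 100% = one protein alone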
Target sequence (P42858 whole entry, looked up, stated change not applied): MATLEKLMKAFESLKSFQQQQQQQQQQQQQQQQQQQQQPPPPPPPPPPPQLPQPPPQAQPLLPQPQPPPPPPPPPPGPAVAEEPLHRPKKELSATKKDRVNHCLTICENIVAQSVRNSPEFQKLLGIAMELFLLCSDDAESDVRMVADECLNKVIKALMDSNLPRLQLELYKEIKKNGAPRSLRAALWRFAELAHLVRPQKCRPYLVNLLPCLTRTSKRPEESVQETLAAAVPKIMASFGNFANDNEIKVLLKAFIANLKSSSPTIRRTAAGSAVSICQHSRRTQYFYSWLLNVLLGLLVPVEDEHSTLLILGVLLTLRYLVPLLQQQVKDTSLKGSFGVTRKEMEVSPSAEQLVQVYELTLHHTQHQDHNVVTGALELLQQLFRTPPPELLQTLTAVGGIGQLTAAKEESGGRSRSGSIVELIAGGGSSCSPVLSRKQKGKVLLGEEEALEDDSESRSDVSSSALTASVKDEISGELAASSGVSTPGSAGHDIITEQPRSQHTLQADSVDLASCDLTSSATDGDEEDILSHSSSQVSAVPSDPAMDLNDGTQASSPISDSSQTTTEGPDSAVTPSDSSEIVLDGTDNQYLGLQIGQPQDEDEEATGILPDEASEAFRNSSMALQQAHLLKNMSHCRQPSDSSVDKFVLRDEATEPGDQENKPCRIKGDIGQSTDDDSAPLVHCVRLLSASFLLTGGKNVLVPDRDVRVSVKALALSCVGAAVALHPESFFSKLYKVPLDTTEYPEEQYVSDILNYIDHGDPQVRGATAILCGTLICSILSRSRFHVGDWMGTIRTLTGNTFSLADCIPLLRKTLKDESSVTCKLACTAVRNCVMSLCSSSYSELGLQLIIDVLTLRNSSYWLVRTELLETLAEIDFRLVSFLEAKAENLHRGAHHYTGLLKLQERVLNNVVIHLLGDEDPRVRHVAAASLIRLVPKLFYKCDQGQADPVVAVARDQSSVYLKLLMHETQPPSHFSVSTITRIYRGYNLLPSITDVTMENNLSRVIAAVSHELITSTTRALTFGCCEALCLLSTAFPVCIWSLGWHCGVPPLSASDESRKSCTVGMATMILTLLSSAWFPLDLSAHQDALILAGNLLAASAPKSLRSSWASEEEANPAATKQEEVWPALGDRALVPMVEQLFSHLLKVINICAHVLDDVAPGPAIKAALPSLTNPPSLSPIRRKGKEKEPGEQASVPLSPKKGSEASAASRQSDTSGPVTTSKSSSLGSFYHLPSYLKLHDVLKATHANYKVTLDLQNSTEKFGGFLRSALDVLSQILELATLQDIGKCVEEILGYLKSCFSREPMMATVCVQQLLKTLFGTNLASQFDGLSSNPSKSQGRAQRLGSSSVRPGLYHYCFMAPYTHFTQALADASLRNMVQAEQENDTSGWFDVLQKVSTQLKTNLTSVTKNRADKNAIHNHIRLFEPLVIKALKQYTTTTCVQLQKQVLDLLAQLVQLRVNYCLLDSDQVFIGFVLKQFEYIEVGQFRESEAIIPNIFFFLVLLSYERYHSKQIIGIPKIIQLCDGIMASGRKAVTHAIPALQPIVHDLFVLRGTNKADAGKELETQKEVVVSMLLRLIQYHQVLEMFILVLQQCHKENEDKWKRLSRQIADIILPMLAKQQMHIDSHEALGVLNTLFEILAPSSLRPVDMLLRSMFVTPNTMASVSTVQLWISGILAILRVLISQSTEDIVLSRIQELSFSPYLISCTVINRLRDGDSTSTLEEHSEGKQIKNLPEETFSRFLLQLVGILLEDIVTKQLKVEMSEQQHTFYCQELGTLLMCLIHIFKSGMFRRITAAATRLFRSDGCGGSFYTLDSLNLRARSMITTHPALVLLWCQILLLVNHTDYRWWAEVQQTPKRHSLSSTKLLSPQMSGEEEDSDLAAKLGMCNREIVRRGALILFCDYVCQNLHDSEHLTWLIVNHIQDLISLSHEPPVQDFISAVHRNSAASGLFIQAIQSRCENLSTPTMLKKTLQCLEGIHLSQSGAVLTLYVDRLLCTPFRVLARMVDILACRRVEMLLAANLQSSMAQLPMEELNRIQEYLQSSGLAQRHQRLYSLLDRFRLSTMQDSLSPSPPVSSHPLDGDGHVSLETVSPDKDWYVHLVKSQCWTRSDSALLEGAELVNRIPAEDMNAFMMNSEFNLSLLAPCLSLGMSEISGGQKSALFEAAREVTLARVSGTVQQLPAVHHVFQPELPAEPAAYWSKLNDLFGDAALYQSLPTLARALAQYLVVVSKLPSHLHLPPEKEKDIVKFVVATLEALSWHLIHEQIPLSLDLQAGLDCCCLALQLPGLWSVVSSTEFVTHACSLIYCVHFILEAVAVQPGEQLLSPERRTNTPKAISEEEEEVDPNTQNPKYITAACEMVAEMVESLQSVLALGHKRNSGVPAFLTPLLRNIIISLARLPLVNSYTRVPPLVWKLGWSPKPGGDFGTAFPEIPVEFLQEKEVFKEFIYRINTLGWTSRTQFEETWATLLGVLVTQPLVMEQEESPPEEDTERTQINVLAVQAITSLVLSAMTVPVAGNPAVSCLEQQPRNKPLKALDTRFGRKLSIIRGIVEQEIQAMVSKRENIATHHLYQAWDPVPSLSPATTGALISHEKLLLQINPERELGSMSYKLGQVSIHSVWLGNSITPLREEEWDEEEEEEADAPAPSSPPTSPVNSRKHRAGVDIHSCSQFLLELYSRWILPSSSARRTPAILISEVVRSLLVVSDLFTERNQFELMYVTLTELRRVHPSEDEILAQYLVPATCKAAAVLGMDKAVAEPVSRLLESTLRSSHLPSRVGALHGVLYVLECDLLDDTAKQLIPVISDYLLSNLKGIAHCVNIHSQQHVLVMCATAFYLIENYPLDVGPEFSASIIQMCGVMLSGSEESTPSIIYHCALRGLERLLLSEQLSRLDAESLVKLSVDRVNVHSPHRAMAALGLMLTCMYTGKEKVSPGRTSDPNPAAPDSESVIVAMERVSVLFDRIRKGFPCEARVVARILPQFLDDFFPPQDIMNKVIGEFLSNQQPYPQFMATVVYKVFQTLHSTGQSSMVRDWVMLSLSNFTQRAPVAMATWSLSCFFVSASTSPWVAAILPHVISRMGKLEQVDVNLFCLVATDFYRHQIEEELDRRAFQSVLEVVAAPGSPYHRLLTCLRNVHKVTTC
Starred values were filed as active, the others as inactive; . = no result given. In the library only some 3.6% were active in any assay of this set; here they are far more common. Rule as the data show it: active = inhibition above about 50%; inactive = the rest.

SMILES | Pf apPOL block | mHTT-CaM PPI inh
Cn1c(C(=O)NCc2cc(F)ccc2F)cc2ccncc21 | -1 | -2
COC(=O)c1cccc(C(=O)Nc2ccc(Cl)cc2C)n1 | -3 | -7
N#CC1=C(N)N(c2cccc(Br)c2)C2=C(C(=O)CCC2)C1c1cccs1 (centres undefined) | 2 | 68*
CCN(C)c1nc(-c2ccc(F)cc2)ncc1C(=O)N1CCOCC1 | -4 | 21
Cc1cc(=O)oc2c3c(ccc12)OCN(c1ccc(Cl)cc1)C3 | 2 | 27
COc1ccc(N=Cc2cc(Br)c(O)c(Br)c2O)cc1OC | 4 | 38
CN(Cc1ccccc1)Cc1ccc(O)cc1 | -1 | -4
CCC(=O)N1N=C(c2ccc(C)cc2)CC1c1cc2cc(OC)ccc2nc1Cl (centres undefined) | 6 | -1
Cc1cccc(-c2nc3ccccc3o2)c1 | 3 | -41
COc1ccc(NC(=O)Nc2cc(C)ccn2)cc1 | -4 | -3
CNC(=O)c1cc(Nc2nnc(-c3ccc(C)c(S(N)(=O)=O)c3)c3ccccc23)ccc1OC | 6 | 27
COc1cc(CCC(=O)NCC(=O)O)cc(OC)c1OC | -7 | .
COc1ccc(C(CCN2CCCCC2)c2c(O)cc(OC)cc2OC)cc1 (centres undefined) | -8 | -1
O=C(Nc1c2c(nn1-c1ccc(Cl)cc1)CSC2)C1CCCC1 | 3 | 2
O=C(/C=C/c1ccco1)Nc1c2c(nn1-c1ccc([N+](=O)[O-])cc1)CSC2 | -4 | 98*
CN(C)S(=O)(=O)c1ccc(NC(=O)Cc2ccc(F)cc2)cc1 | -3 | -14
C=CCOc1ccc(/C=C2/SC(=Nc3ccccc3)NC2=O)cc1OC | -7 | 30
COc1ccc(C(O)c2nccn2C)cc1 (centres undefined) | 52* | -5
COC(=O)c1ccc2occ(-c3oc4ccc(C(=O)OC)cc4c3O)c2c1 | -7 | 100*
Cc1ccc(SCC(=O)Nc2ccc(F)cc2)cc1 | -6 | .
O=C1NN(c2ccccc2)C(=O)/C1=C/c1ccccc1OCc1c(F)cccc1Cl | 3 | 2
COCCc1nnc(NC(=O)C(c2ccccc2)c2ccccc2)o1 | -7 | 96*
N#CC1=C(N)n2c(s/c(=C\c3ccc(O)cc3)c2=O)=C(C(N)=O)C1c1ccc(O)cc1 (centres undefined) | -4 | 53*
O=[N+]([O-])c1c(Cl)cc(O)c2c1C1C=CCC1C(c1ccc(Cl)cc1)N2 (centres undefined) | 0 | 88*
CCN(Cc1ccccc1)C(=O)C1CCN(Cc2ccccc2F)CC1 | -5 | 0
SMILES | Pf apPOL block | mHTT-CaM PPI inh
CCc1cccc2c3c([nH]c12)CCC(NC(=O)CC1C=CCC1)C3 (centres undefined) | 10 | 57*
O=C(Nc1ccc2c(c1)OCO2)C1CCCN(c2cn[nH]c(=O)c2)C1 (centres undefined) | -2 | 63*
Cc1ccc2nc(/C(C#N)=C/c3cc([N+](=O)[O-])ccc3O)[nH]c2c1 | -4 | 4
CC(C)(C)CC(C)(C)N=C1Nc2ccc(Cl)cc2N[C@]12C[C@H]1CCCC(=O)N3CC[C@@H](C2)[C@@H]13 | -2 | 73*
CCOc1ccccc1CNC(=O)C1CCN(c2cc(C(=O)N3CCCC3)ccn2)CC1 | -2 | 15
COc1ccc(C(=O)Oc2ccc3c(c2)OC(=Cc2cccc(OC)c2OC)C3=O)cc1OC | -6 | 1
Cc1c(Cc2ccccc2)[nH]c2ccccc12 | 1 | 100*
CC1=NN(c2ccccc2)C(=O)/C1=C/c1ccc(Cl)cc1 | 6 | 53*
COc1ccc(-c2cn3c(n2)N(C(=O)Cc2cccs2)CCC3)cc1 | -1 | 34
COc1ccccc1C=C1Oc2c(ccc3c2CN(Cc2cc(OC)c(OC)c(OC)c2)CO3)C1=O | -18 | 55*
Cc1ccc(S(=O)(=O)Nc2ccccc2-c2ccccc2)cc1 | -52 | -29
COc1cccc(C(=O)N2CCc3c(c(C(=O)NCc4ccc(F)cc4)nn3C)C2)c1 | -14 | 86*
Cc1ccc(C)c(NC(=O)c2cc(C(C)C)n3nccc3n2)c1 | 3 | -15
COc1ccc2c(c1)N1CCN(c3ccccc3)CC1C(C(=O)NCC(C)C)C2 (centres undefined) | -5 | 44
CN(C)C(=O)c1cccc2c1NC(c1ccc(Br)cc1)C1CC=CC21 (centres undefined) | -38 | 64*
NC(=O)c1ccccc1NC(=O)c1cc(Br)ccc1Cl | 1 | -2
COc1ccc(S(=O)(=O)Nc2c(C)cc(O)c(S(=O)(=O)c3ccc(OC)cc3)c2C)cc1 | -7 | 2
O=C(Nc1ccccc1[N+](=O)[O-])c1ccc(I)cc1 | -7 | 18

Assay outcomes as filed in PubChem BioAssay.
